Measurements from PubChem BioAssay (NCI).
The panel holds about 83,000 compounds, 20% with a hit somewhere; the sample as a whole holds those more often.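 The endpoint reported here, percent growth, reads 100 for growth as untreated, 0 for no net growth and -100 for all cells dead.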 Activity calls are given as the source filed them. How the source made its calls: active means growth percent below 10; inactive means the rest.

System: HL-60(TB) leukemia
Assay: NCI-60 one-dose screen, 48 h (100 = growth as untreated, 0 = no growth, -100 = all killed)
Details: 10 µM unless noted

SMILES	growth
COc1cc(-c2nc3sccn3c2-c2ccnc(S(C)(=O)=O)n2)ccc1F	93.9% (inactive)
COc1ccc(/C=C(\C#N)C(=O)N2c3ccccc3Sc3ccc(SC)cc32)cc1F	93.5% (inactive)
COC(=O)C(C)NS(=O)(=O)/N=C1\NC(=O)NC1=C(Cl)Cl (stereo not given)	98.7% (inactive)
C[C@@H](Nc1ncnc2ccc(-c3cnc(Cl)c(NS(C)(=O)=O)c3)cc12)c1ccccc1	39% (inactive)
Cn1ccnc1C(=O)/C=C/c1ccc(C(=O)Nc2ccc(NC(=O)CCNC(=O)c3csc(Br)n3)cc2)cc1	41% (inactive)
O=C1c2c(c3c4cc(Br)ccc4[nH]c3c3ccc4ccccc4c23)C(=O)N1CCO	96.7% (inactive)
O=C1c2c(c3c4cc(O)ccc4oc3c3[nH]c4ccccc4c23)C(=O)N1O	9.22% (active)
O=C(Nc1nc2ccc([N+](=O)[O-])cc2s1)Nc1ccccc1Cl	28.7% (inactive)
CC(C)(O)c1cncc(-c2ccc3ncnc(N4CCc5cc(F)c(Cl)cc54)c3c2)c1	1.38% (active)
CC(C)(C)Nc1nc2c(OCCc3ccccc3)cccn2c1-c1cccc(F)c1	-30.2% (active)
Cc1cn(-c2cc(NC(=O)c3cncc(C#Cc4cnc5ccc(O[C@H]6CCOC6)nn45)c3)cc(C(F)(F)F)c2)cn1	37.6% (inactive)
Nc1cc(-c2c[nH]c3ccc(Cl)cc23)nc2cc(-c3c[nH]c4ccc(Cl)cc34)nn12	43.9% (inactive)
N#Cc1c(-c2ccc(Cl)cc2)nc(SCc2ccccc2)nc1N1CCNCC1	1.3% (active)
CCc1ccc(NC(=O)N[C@@H](Cc2cccc(C)c2)C(=O)N[C@@H]2C(=O)N3CCC[C@H]3C(=O)N3CCCC[C@H]3C(=O)N[C@@H](CO)C(=O)N3C[C@H](C)C[C@H]3C(=O)O[C@H]2C)c(F)c1	15.8% (inactive)
CCc1nnc(NC(=O)c2cc(-c3ccc(Cl)cc3Cl)oc2C)s1	88.5% (inactive)
CCN(CC)c1ccc(C=O)c(OCc2cn(CC(=O)Nc3ccc(Cl)cc3)nn2)c1	69.7% (inactive)
CCOC(=O)c1c(Nc2ccccc2)nn2c(-c3cccs3)ccnc12	74.9% (inactive)
CNC(=O)c1cc(Oc2ccc3nc(NC(=O)c4ccc(N5CCOCC5)c(C(F)(F)F)c4)sc3c2)ccn1	94.2% (inactive)
Cc1ccccc1Nc1nc(SC(C)C)nc(-c2ccccc2)c1C#N	94.1% (inactive)
CCCCCc1ccc(S(=O)(=O)Nc2cccc(-c3csc(NC(=O)CNCCN(C)C)n3)c2)cc1	63% (inactive)

SMILES	growth
COc1ccc(NC2=C(Cl)C(=O)C(C)=C(C)C2=O)cc1OC	88.4% (inactive)
Cc1cc(C(=O)Nc2ccc(SC#N)cc2)c(C)o1	47.7% (inactive)
CN1CCN(c2ccc(/C=N/Nc3nc4ccccc4c(=O)n3-c3ccccc3)cc2)CC1	113% (inactive)
C#Cc1nc(/C=C/C(=O)NO)cs1	-58.7% (active)
C#Cc1nc(C2=C(C)/C(=N/OCc3ccccc3)CC2)cs1	-54.1% (active)
COc1ccc(N2C(=O)c3cc(Cl)ccc3NC2SCc2ccccc2)cc1 (stereo not given)	114% (inactive)
CCOP(=O)(OCC)OC[C@]12CCC(C)(C)C[C@H]1C1=CC[C@@H]3[C@@]4(C)CC[C@H](OP(=O)(OCC)OCC)C(C)(C)[C@@H]4CC[C@@]3(C)[C@]1(C)CC2	8.99% (active)
COc1cc(/C=C/C(=O)c2cc(OC)c(OC)c(OC)c2)ccc1OCc1ccc(F)cc1	9.93% (active)
C=C(C)[C@@H]1CC[C@]2(COCCCNCCC#N)CC[C@]3(C)[C@H](CC[C@@H]4[C@@]5(C)CC[C@H](OCCCNCCC#N)C(C)(C)[C@@H]5CC[C@]43C)[C@@H]12	0.0603% (active)
CCN(CC)CCOc1ccc(C(=C(c2ccccc2)C2CCCC2)c2ccc(OCCN(CC)CC)cc2)cc1	-40.9% (active)
O=C(CCCCCC/C=C\c1csc(Br)n1)NO	78.5% (inactive)
C=C1CCc2nc(SCC(=O)O)ccc2N1	96% (inactive)
CC[C@]12C=CCN3CC[C@]4(C(=C(C(=O)OC)C1)Nc1cc5c(cc14)[C@@H]1[C@H](O5)[C@@H](O)[C@@]4(CC)CC(C(=O)OC)=C5Nc6cc(O)ccc6[C@@]56CCN1C46)C32 (stereo not given in full)	-9.82% (active)
C=C(C)[C@@H]1CC[C@]2(COP(=O)(OCC)OCC)CC[C@]3(C)[C@H](CC[C@@H]4[C@@]5(C)CC[C@H](OP(=O)(OCC)OCC)C(C)(C)[C@@H]5CC[C@]43C)[C@@H]12	16.2% (inactive)
O=c1oc2ccc(-c3ccc(F)cc3F)cc2c(=O)n1-c1cccc(C(F)(F)F)c1	-32.7% (active)
N#Cc1cccc(CN2CCc3ncn(Cc4ccc(Cl)cc4)c(=O)c3C2)c1	13.5% (inactive)
COc1ccc(C(=O)c2c(N)c(C#N)cn2-c2ccccc2OC)cc1	-7.7% (active)
CS(=O)(=O)c1ccc(-c2nc3ccccn3c2C=Nc2ccc(Cl)cc2)cc1	59.7% (inactive)
CCOC(=O)c1c(NC(=O)c2ccccc2C(F)(F)F)sc2c1CCC(=O)C2	33.4% (inactive)
NC(=O)c1c(NC(=O)c2ccc(C(F)(F)F)cc2)sc2c1CCC(=O)C2	6.39% (active)
